# According to ChEMBL document CHEMBL1201862, “PubChem BioAssay data set” (2004):
# Hit rate of the full screen: of about 55,000 sequences, about 4,100 (7.5%) were called active. No stated cut-off is given here; in the data, active = GI50 up to about 1.1 µM and inactive = higher. These entries were drawn from the full list. Results with a measured potency or affinity are listed apart.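 Where inhibition never reached the appropriate level, the endpoint shown equals the highest concentration tested. Otherwise, values were interpolated linearly from a five-concentration, 48-hour dose response in 96-well plates. GI50: concentration for 50% inhibition of growth.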
# Tested on: SF-539
# Test: NCI tumour cell line growth inhibition, 48 h
row,Substance,GI50
1,"[Bis(aminomethyl)tetramethylenesilane]dichloropaltinum(II), CHEMBL2146205",20.5 µM
2,"[Bis(aminomethyl)pentamethylenesilane]tetrachloropaltinum(IV), CHEMBL2146204",0.558 µM
3,"[Bis(aminomethyl)diethylsilane]tetrachloroplatinum(IV), CHEMBL2146203",2.49 µM
4,"[Bis(aminomethyl)tetramethylenesilane]tetrachloropaltinum(IV), CHEMBL2146189",2.18 µM
5,"[Bis(aminomethyl)dimethylsilane]dichloroplatinum (II), CHEMBL2146201",23.4 µM
6,"cis-Bis[[(trimethylsilyl)methyl]amino]tetrachloroplatinum(IV), CHEMBL2146191",4.24 µM
7,"[Bis(aminomethyl)dimethylsilane]tetrachloroplatinum(IV), CHEMBL2146190",4.99 µM
8,"[Bis(aminomethyl)pentamethylenesilane]dichloropaltinum(II), CHEMBL2146202",1.48 µM
9,"mu-(1,7-nanodiamine-N,N')bis-(cis-aminedichloroplatimum (II)), CHEMBL2146215",27.4 µM
10,"CISPLATIN, CHEMBL11359",1.66 µM
11,"[Bis(aminomethyl)ethylmethylsilane]tetrachloroplatinum(IV), CHEMBL2146192",3.05 µM
